In the supplement of paper PMC8728848:
This excerpt belongs to a sample that is enriched for the strongest signals.

Legend:
Experiment in all cases: glycan array binding signal (z-score within array); higher = stronger binding
Settings in all cases: glycan notation: IUPAC condensed, linker removed
[1] = biological target: Fuc(a1-2)Gal
How it was run: (§1)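 Negative Z-scores can be read as non-binding. The Z-score is calculated within each array and then averaged across arrays of one protein sequence at different concentrations or buffers and across linkers. Arrays, 3228 in all, were curated from the Consortium for Functional Glycomics database and kept only where the protein sequence was available.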

[2] = biological target: Fuc(a1-2)Gal(b1-3)GlcNAc(b1-2)Man(a1-3)[Fuc(a1-2)Gal(b1-3)GlcNAc(b1-2)Man(a1-6)]Man(b1-4)GlcNAc(b1-4)GlcNAc
How it was run: as §1

[3] = biological target: Fuc(a1-2)Gal(b1-3)[Fuc(a1-4)]GlcNAc(b1-2)Man(a1-3)[Fuc(a1-2)Gal(b1-3)[Fuc(a1-4)]GlcNAc(b1-2)Man(a1-6)]Man(b1-4)GlcNAc(b1-4)[Fuc(a1-6)]GlcNAc(b1-4)[Fuc(a1-6)]GlcNAc
How it was run: as §1

[4] = biological target: Fuc(a1-2)Gal(b1-4)[Fuc(a1-3)]GlcNAc(b1-2)[Fuc(a1-2)Gal(b1-4)[Fuc(a1-3)]GlcNAc(b1-4)]Man(a1-3)[Fuc(a1-2)Gal(b1-4)[Fuc(a1-3)]GlcNAc(b1-2)Man(a1-6)]Man(b1-4)GlcNAc(b1-4)GlcNAc
How it was run: as §1

[5] = biological target: Fuc(a1-2)Gal(b1-4)[Fuc(a1-3)]GlcNAc(b1-3)Gal(b1-4)[Fuc(a1-3)]GlcNAc(b1-3)Gal(b1-4)[Fuc(a1-3)]GlcNAc
How it was run: as §1

[6] = biological target: Fuc(a1-2)Gal6S(b1-4)Glc
How it was run: as §1

[7] = biological target: Fuc(a1-2)[Gal(a1-3)]Gal(b1-3)GlcNAc(b1-2)Man(a1-3)[Fuc(a1-2)[Gal(a1-3)]Gal(b1-3)GlcNAc(b1-2)Man(a1-6)]Man(b1-4)GlcNAc(b1-4)[Fuc(a1-6)]GlcNAc
How it was run: as §1

[8] = biological target: Fuc(a1-2)[Gal(a1-3)]Gal(b1-4)GlcNAc
How it was run: as §1

[9] = biological target: Fuc(a1-2)[Gal(a1-3)]Gal(b1-4)GlcNAc(b1-2)Man
How it was run: as §1

[10] = biological target: Fuc(a1-2)[GalNAc(a1-3)]Gal(b1-4)GlcNAc(b1-2)Man
How it was run: as §1

[11] = biological target: Fuc(a1-2)[GalNAc(a1-3)]Gal(b1-4)GlcNAc(b1-3)GalNAc
How it was run: as §1

[12] = biological target: Fuc(a1-3)[Gal(b1-4)]GlcNAc(b1-6)[Gal(b1-3)GlcNAc(b1-3)]Gal(b1-4)Glc
How it was run: as §1

[13] = biological target: Fuc(a1-3)[Gal3S(b1-4)]GlcNAc
How it was run: as §1

[14] = biological target: Gal(a1-4)Gal(b1-4)Glc
How it was run: as §1

[15] = biological target: Gal(b1-3)GlcNAc
How it was run: as §1

[16] = biological target: Gal(b1-3)GlcNAc(a1-6)Gal(b1-4)GlcNAc
How it was run: as §1

[17] = biological target: Gal(b1-3)GlcNAc(b1-2)Man(a1-3)[Gal(b1-3)GlcNAc(b1-2)Man(a1-6)]Man(b1-4)GlcNAc(b1-4)GlcNAc
How it was run: as §1

[18] = biological target: Gal(b1-3)GlcNAc(b1-2)Man(a1-3)[Gal(b1-3)GlcNAc(b1-2)Man(a1-6)]Man(b1-4)GlcNAc(b1-4)[Fuc(a1-6)]GlcNAc
How it was run: as §1

[19] = biological target: Gal(b1-3)GlcNAc(b1-3)Gal(b1-3)GlcNAc
How it was run: as §1

[20] = biological target: Gal(b1-3)GlcNAc(b1-3)Gal(b1-4)GlcNAc
How it was run: as §1

[21] = biological target: Gal(b1-3)GlcNAc(b1-3)Gal(b1-4)GlcNAc(b1-2)[Gal(b1-3)GlcNAc(b1-3)Gal(b1-4)GlcNAc(b1-6)]Man(a1-6)[Gal(b1-3)GlcNAc(b1-3)Gal(b1-4)GlcNAc(b1-2)Man(a1-3)]Man(b1-4)GlcNAc(b1-4)[Fuc(a1-6)]GlcNAc
How it was run: as §1

[22] = biological target: Gal(b1-3)GlcNAc(b1-3)Gal(b1-4)GlcNAc(b1-3)Gal(b1-4)GlcNAc(b1-2)[Gal(b1-3)GlcNAc(b1-3)Gal(b1-4)GlcNAc(b1-3)Gal(b1-4)GlcNAc(b1-6)]Man(a1-6)[Gal(b1-3)GlcNAc(b1-3)Gal(b1-4)GlcNAc(b1-3)Gal(b1-4)GlcNAc(b1-2)Man(a1-3)]Man(b1-4)GlcNAc(b1-4)[Fuc(a1-6)]GlcNAc
How it was run: as §1

[23] = biological target: Gal(b1-3)[Fuc(a1-4)]GlcNAc(b1-3)Gal(b1-4)[Fuc(a1-3)]GlcNAc
How it was run: as §1

[24] = biological target: Gal(b1-3)[Neu5Ac(b2-6)]GalNAc
How it was run: as §1

B1: SGC, Q9M345 (protein)
chain: QNLNFTYNGFHPPLTDISLQGLATVTPNGLLKLTNTSVQKTGHAFCTERIRFKDSQNGNVSSFSTTFVFAIHSQIPTLSGHGIAFVVAPTLGLPFALPSQYIGLFNISNNGNDTNHIFAVEFDTIQSSEFGDPNDNHVGIDLNGLRSANYSTAGYRDDHDKFQNLSLISRKRIQVWIDYDNRSHRIDVTVAPFDSDKPRKPLVSYVRDLSSILLEDMYVGFSSATGSVLSEHFLVGWSFRLNGEAPMLSLSKLPKLPRFEPRRIS
glycan array binding signal (z-score) [1]: -0.354
glycan array binding signal (z-score) [2]: 3.64
glycan array binding signal (z-score) [3]: -0.292
glycan array binding signal (z-score) [4]: -0.12
glycan array binding signal (z-score) [5]: -0.332
glycan array binding signal (z-score) [6]: -0.377
glycan array binding signal (z-score) [7]: -0.4
glycan array binding signal (z-score) [8]: -0.374
glycan array binding signal (z-score) [9]: -0.352
glycan array binding signal (z-score) [10]: -0.4
glycan array binding signal (z-score) [11]: -0.344
glycan array binding signal (z-score) [12]: -0.291
glycan array binding signal (z-score) [13]: -0.299
glycan array binding signal (z-score) [14]: -0.292
glycan array binding signal (z-score) [15]: -0.208
glycan array binding signal (z-score) [16]: 0.154
glycan array binding signal (z-score) [17]: 3.77
glycan array binding signal (z-score) [18]: 6.74
glycan array binding signal (z-score) [19]: 0.723
glycan array binding signal (z-score) [20]: -0.434
glycan array binding signal (z-score) [21]: 5.28
glycan array binding signal (z-score) [22]: 4.72
glycan array binding signal (z-score) [23]: -0.357
glycan array binding signal (z-score) [24]: -0.305
